Data from PubChem BioAssay AID463173 (ICCB-Longwood Screening Facility, Harvard Medical School, 2010).
The whole screen tested about 52,000 compounds, of which about 4,300 (8.3%) were called active. No stated cut-off is given here; in the data, active means survival mostly below about 52% (no sharp cut-off); inactive means mostly above about 56%. The sample as a whole holds a higher share of actives than the screen did.

Tested on: DeltatarO mutant
Assay: growth inhibition of S. aureus wild type versus tarO mutant, primary screen, teichoic acid synthesis inhibitors, RN4220, OD600 (AID 463173)
Conditions: OD600, 18 h, active compounds read low, screened at 18.75 µg/mL (by protocol)

**Q.** Which survival does the source give for `COC(=O)CC1Oc2ccc(C)cc2-n2cc(-c3ccc(F)cc3)nc21` (configuration not stated) here?
**A.** The survival was 56% (active).

**Q.** For `CCn1cc(C(=O)NCCc2ccc(C)cc2)c(=O)c2cc(S(=O)(=O)N3CCc4ccccc4C3)ccc21`, which survival is on record?
**A.** Its survival is 67% (inactive).

**Q.** How did the survival turn out when `CC(C)(C)OC(=O)N1CCC(c2c(C(=O)NCCN3CCc4ccccc4C3)cnn2-c2ccc(F)cc2)CC1` was run?
**A.** The survival was 68% (inactive).

**Q.** For `COC(=O)c1cc2oc(C)cc2n1CC(=O)Nc1cc(Cl)ccc1OC`, which survival is on record?
**A.** The survival was 77% (inactive).

**Q.** `CCOC(=O)c1noc2nc(C)n(CC(=O)Nc3cc(Cl)ccc3OC)c(=O)c12` was tested. Which survival did it give?
**A.** The survival was 109% (inactive).

**Q.** How did the survival turn out when `CCCCn1cc(S(=O)(=O)c2ccc(CC)cc2)c(=O)c2cc(F)c(N3CCCC(C)C3)cc21` (configuration not stated) was run?
**A.** Its survival is 115% (inactive).

**Q.** For `O=C(/C=C/c1cn(CC(O)CN2CCCCCC2)c2ccccc12)c1ccccc1` (configuration not stated), which survival is on record?
**A.** Its survival is 49% (inactive).

**Q.** How did the survival turn out when `CCCCOc1cccc(C(=O)Nc2sc3c(c2C(=O)OCC)CCCC3)c1` was run?
**A.** The survival was 53% (inactive).

**Q.** `CCOc1ccc(-n2c(=O)c3c(C)c(C(=O)N(C)C)sc3n(CC(=O)Nc3c(C)cc(C)cc3C)c2=O)cc1` was tested. Which survival did it give?
**A.** The survival was 72% (inactive).

**Q.** How did the survival turn out when `CCOc1ccc(NC(=O)C(=O)NCCc2csc(-c3ccc(C(F)(F)F)cc3)n2)cc1` was run?
**A.** The survival was 94% (inactive).

**Q.** For `CCC(C)NC(=O)Cn1c(=O)ccc2cc(S(=O)(=O)N3CCCC3)ccc21` (configuration not stated), which survival is on record?
**A.** Its survival is 37% (active).

**Q.** Which survival does the source give for `CC(=O)Nc1cccc(NC(=O)Cc2csc(COc3cccc(C)c3)n2)c1` here?
**A.** The survival was 89% (inactive).

**Q.** For `Clc1ccc(Nc2nc(-c3ccccc3)c3ccccc3n2)c(Cl)c1`, which survival is on record?
**A.** Its survival is 72% (inactive).

**Q.** How did the survival turn out when `CCN1C(=O)c2ccccc2Sc2ccc(NC(=O)Nc3ccccc3OC)cc21` was run?
**A.** Its survival is 61% (inactive).

**Q.** How did the survival turn out when `COc1ccc(-c2cc(C(F)(F)F)nc(SCC(=O)N3CCCCC3C)n2)cc1OC` (configuration not stated) was run?
**A.** Its survival is 52% (inactive).

**Q.** With `COc1ccc(CNC(=O)c2ccc(-c3nc(CSc4ccc(C)cc4)c(C)o3)cc2)c(OC)c1` as the molecule, how does the survival read?
**A.** The survival was 6% (active).

**Q.** Which survival does the source give for `COc1ccc(-c2nc(CSCC(=O)NCCc3ccc(C)cc3)c(C)o2)cc1OC` here?
**A.** The survival was 56% (inactive).

**Q.** With `CCOC(=O)C1CCN(C(c2cccc(F)c2)c2c(O)cc(C)n(CCOC)c2=O)CC1` (configuration not stated) as the molecule, how does the survival read?
**A.** Its survival is 135% (inactive).

**Q.** With `CCC(Sc1nc2nccnc2c(=O)n1Cc1ccc(OC)cc1)C(=O)NC1CCCCC1` (configuration not stated) as the molecule, how does the survival read?
**A.** The survival was 104% (inactive).

**Q.** Which survival does the source give for `Cc1ccc(C)c(CSc2ccc3nnc(CCNS(=O)(=O)c4ccccc4)n3n2)c1` here?
**A.** The survival was 75% (inactive).

**Q.** For `CSc1cccc(NC(=O)C2CCN(C(=O)c3cnn(-c4ccccc4)c3-n3cccc3)CC2)c1`, which survival is on record?
**A.** The survival was 68% (inactive).

**Q.** Which survival does the source give for `COc1ccc(-c2nc(C)c(CCNC(=O)c3cc(OC)c(OC)c(OC)c3)s2)cc1OC` here?
**A.** Its survival is 64% (inactive).

**Q.** How did the survival turn out when `Cc1cc(C)cc(NC(=O)Cn2c(=O)n(Cc3ccco3)c(=O)c3oc4ccccc4c32)c1` was run?
**A.** The survival was 106% (inactive).

**Q.** `CCOC(=O)c1c(SCC(=O)Nc2nc3ccccc3s2)nc(=O)[nH]c1C` was tested. Which survival did it give?
**A.** The survival was 6% (active).

**Q.** For `CCOc1ccccc1CNC(=O)CCn1c(=O)c2cccn2c2ccc(F)cc21`, which survival is on record?
**A.** Its survival is 46% (inactive).

**Q.** `COc1cc(NC(=O)c2ccc3c(Cl)c4c(nc3c2)CCC4)cc(OC)c1OC` was tested. Which survival did it give?
**A.** Its survival is 62% (inactive).

**Q.** `CCC(=O)C1=C(c2cccc([N+](=O)[O-])c2)N(C(=O)CC)n2c(nnc2-c2ccccc2)S1` was tested. Which survival did it give?
**A.** Its survival is 8% (active).

**Q.** Which survival does the source give for `COc1ccc(Cl)c(Cn2c(NCCN)nc3c2c(=O)n(C)c(=O)n3C)c1` here?
**A.** Its survival is 56% (active).

**Q.** Which survival does the source give for `O=C(Cn1ccc2cc(S(=O)(=O)N3CCCCCC3)ccc21)NCc1ccccc1Cl` here?
**A.** The survival was 77% (inactive).

**Q.** `COC(=O)c1ccc(NC(=O)C(=O)NCC(c2cccnc2)N2CCc3ccccc32)cc1` (configuration not stated) was tested. Which survival did it give?
**A.** Its survival is 34% (active).

**Q.** `Cc1ccc(S(=O)(=O)NCCc2nnc3ccc(SCc4ccccc4F)nn23)cc1` was tested. Which survival did it give?
**A.** The survival was 76% (inactive).

**Q.** How did the survival turn out when `Cc1cc2c(cc1S(=O)(=O)CCC(=O)N1CCC(C)CC1)OCC(=O)N2` was run?
**A.** Its survival is 102% (inactive).

**Q.** How did the survival turn out when `CCOC(=O)C1CCCN(C(=O)Cn2ncc3c([nH]c4ccccc43)c2=O)C1` (configuration not stated) was run?
**A.** The survival was 83% (inactive).

**Q.** With `Cc1csc(=Nc2ccccc2)n1-c1ccccc1` as the molecule, how does the survival read?
**A.** The survival was 81% (inactive).

**Q.** How did the survival turn out when `CC(=O)c1ccc(NS(=O)(=O)c2ccc(Br)s2)cc1` was run?
**A.** Its survival is 47% (active).

**Q.** With `O=C1CCC(=O)N1c1ccccc1` as the molecule, how does the survival read?
**A.** The survival was 98% (inactive).

**Q.** Which survival does the source give for `CCc1ccc(CNC(=O)c2ccc3nc(SCc4ccc(F)cc4)n(C)c3c2)cc1` here?
**A.** The survival was 94% (inactive).

**Q.** With `CCC(=O)N(Cc1nc2ccccc2c(=O)[nH]1)Cc1ccccc1OC` as the molecule, how does the survival read?
**A.** The survival was 90% (inactive).

**Q.** For `CCOC(=O)c1cnc2c(C)cc(C)cc2c1Nc1ccccc1OCC`, which survival is on record?
**A.** The survival was -1% (active).

**Q.** For `Cc1cccc(CSc2ncccc2C(=O)O)c1`, which survival is on record?
**A.** Its survival is 47% (active).

**Q.** For `CCc1ccc(CNC(=O)C2CCN(C(=O)c3ccc(-n4c(C)cc5ccccc54)s3)CC2)cc1`, which survival is on record?
**A.** Its survival is 70% (inactive).

**Q.** For `Cc1oc2ncn(C)c(=O)c2c1C(=O)Nc1ccccn1`, which survival is on record?
**A.** Its survival is 102% (inactive).

**Q.** With `Cc1ccc(Cl)cc1-n1ncc2c(Nc3ccc4c(c3)OCCO4)ncnc21` as the molecule, how does the survival read?
**A.** Its survival is 82% (inactive).

**Q.** `Cc1cc(S(=O)(=O)N2CCN(Cc3noc(CCC(=O)N4CCCCC4)n3)CC2)ccc1F` was tested. Which survival did it give?
**A.** The survival was 89% (inactive).

**Q.** How did the survival turn out when `CCC(C#CCN1CCCCC1)(CC)OC(C)=O` was run?
**A.** Its survival is 98% (inactive).

**Q.** For `Cc1cccc(CNC(=O)C2CCN(c3nn4cc(-c5ccc(F)cc5)nc4s3)CC2)c1`, which survival is on record?
**A.** The survival was 47% (active).

**Q.** For `COc1ccc(-n2c(C)nnc2SCc2nc(-c3ccc(OC)c(OC)c3)no2)cc1`, which survival is on record?
**A.** The survival was 71% (inactive).
